The source of these data is PubChem BioAssay (Tox21).

Several values for one entry are separate records, joined by “and”; a condition that tells them apart may be missing. Equal entries are not always repeated. Results filed as inconclusive are left out. Where a call stands in place of a potency, no number is given. Some compounds were tested as several samples or in several runs, with calls that do not always agree. Activity calls are given as the source filed them. Calls follow the shape of the dose curve; as a rule, active = well fitted activation curve with a large enough effect in the repeat runs; inconclusive = weak or mixed curves; inactive = no such curve, though single readings can be large or run the other way.
Potency is read from the fitted curve at half-maximal effect.

Chain of Aryl hydrocarbon receptor (Homo sapiens) (P35869 whole entry, looked up): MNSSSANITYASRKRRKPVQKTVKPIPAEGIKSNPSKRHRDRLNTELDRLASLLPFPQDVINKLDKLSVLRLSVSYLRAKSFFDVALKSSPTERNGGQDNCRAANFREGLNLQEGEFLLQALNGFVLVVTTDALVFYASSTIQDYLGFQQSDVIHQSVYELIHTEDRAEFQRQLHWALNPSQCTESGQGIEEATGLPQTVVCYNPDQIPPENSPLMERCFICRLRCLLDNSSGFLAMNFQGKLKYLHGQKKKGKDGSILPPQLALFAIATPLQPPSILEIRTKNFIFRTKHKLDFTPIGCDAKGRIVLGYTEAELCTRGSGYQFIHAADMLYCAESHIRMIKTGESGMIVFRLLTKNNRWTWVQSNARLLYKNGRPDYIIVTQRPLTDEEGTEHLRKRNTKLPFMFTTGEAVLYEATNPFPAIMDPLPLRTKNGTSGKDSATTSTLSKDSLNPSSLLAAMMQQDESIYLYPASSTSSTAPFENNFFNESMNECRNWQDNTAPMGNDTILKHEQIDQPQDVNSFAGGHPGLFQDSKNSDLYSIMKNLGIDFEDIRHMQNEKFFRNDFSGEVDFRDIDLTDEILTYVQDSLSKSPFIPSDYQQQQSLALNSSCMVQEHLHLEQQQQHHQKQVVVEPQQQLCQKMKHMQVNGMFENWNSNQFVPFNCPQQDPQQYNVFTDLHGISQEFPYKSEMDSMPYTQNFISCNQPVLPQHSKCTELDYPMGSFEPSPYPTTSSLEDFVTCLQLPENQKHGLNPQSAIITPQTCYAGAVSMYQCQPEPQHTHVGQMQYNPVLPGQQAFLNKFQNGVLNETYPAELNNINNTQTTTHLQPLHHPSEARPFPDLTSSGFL

The assay addresses Aryl hydrocarbon receptor (Homo sapiens) (UniProt P35869). The assay can be described thus: qHTS assay to identify small molecule that activate the aryl hydrocarbon receptor (AhR) signaling pathway (AID 743085). Also: nearly all actives have a fitted effect of over 15% in size.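 As to activation: HG2L7.5c1 human HepG2 liver cells with stably integrated DRE-driven firefly reporter.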 Conditions: HepG2 AhR-luc (HG2L7.5c1), luciferase, 24 h; series mostly up to 70.3 µM; activation: at the top concentration. An excerpt:
U.S. Tox21 Program National Center for Advancing Translational Sciences [NCATS] NIH Chemical Genomics Center [NCGC] U.S. Environmental Protection Agency [EPA] National Institutes of Environmental Health Sciences [NIEHS] National Toxicology Program [NTP] U.S. Food and Drug Administration [FDA] Tox21 Assay overview: The Aryl hydrocarbon Receptor (AhR), a member of the family of basic helix-loop-helix transcription factors, is crucial to adaptive responses to environmental changes. AhR mediates cellular responses to environmental pollutants such as aromatic hydrocarbons through induction of phase I and II enzymes but also interacts with other nuclear receptor signaling pathways. A cell based HepG2-AhR-luc assay (HG2L7.5c1 cell line, developed by Dr. Michael S. Denison, University of California at Davis, was used to assess the activation of AhR. HepG2 (human hepatocellular carcinoma) cells were stably transfected with an Ah receptor-responsive firefly luciferase reporter gene plasmid containing 20 dioxin responsive elements and luciferase reporter gene. Increased luciferase activity can be used to identify the compounds that induce AhR activation.
Tox21 Assay Protocol Summary: 4000 cells in 5 uL/well were dispensed into white wall/solid bottom 1536-well plates using a Multidrop Combi (Thermo Fisher Scientific Inc., Waltham, MA) dispenser. After the assay plates were incubated at 37C for 5 h, 23 nL of compound or DMSO vehicle was transferred to the assay plates by a pintool station (Kalypsys, San Diego, CA). The plates were incubated at 37C for 24 hr. After 1 ul/well of CellTiter-Fluor reagent (Promega, Madison, WI) was added into the assay plates using a Flying Reagent Dispenser (FRD) (Aurora Discovery, CA), the assay plates were incubated at 37C for 30 min. The fluorescence intensity in the plates was measured using a ViewLux plate reader (PerkinElmer, Shelton, CT), followed by the addition of 4 uL of ONE-Glo Luciferase Assay reagent (Promega) using an FRD (Aurora Discovery). After the assay plates were incubated at room temperature for 30 min, luminescence intensity was measured using a ViewLux plate reader (Perkin Elmer).
`Nc1ccc(Cl)cc1N`: the Potency is 11.3 µM (active) and 13.7 µM (active). Turning to `Cc1cc(Cl)ccc1OCCCC(=O)O`, the “activation” value was -0.954% (inactive). Take `CCN(CC)C(=O)SCc1ccc(Cl)cc1`: the “activation” value was 2.73% (inactive). For `c1ccc(P(c2ccccc2)c2ccccc2)cc1`, the Potency entry is “inactive”. As to `O=P(Oc1ccccc1)(Oc1ccccc1)Oc1ccccc1`, the Potency entry was “inactive”. Consider `Oc1cc(Cl)ccc1Cl`, for which the Potency entry is “inactive”. Same read-out and setting: the value for `Oc1cc(Cl)ccc1Oc1ccc(Cl)cc1Cl` was “inactive and 21 µM (active)”. `Cc1ccccc1[N+](=O)[O-]`: the Potency entry was “inactive”. Same read-out and setting: the same measure for `S=C1NCCN1`: “inactive”. Same read-out and setting: the same measure for `C[C@]12CCC(=O)C[C@@H]1CC[C@@H]1[C@@H]2CC[C@]2(C)[C@@H](O)CC[C@@H]12`: “inactive”. Take `CCCCCCOC(=O)c1ccccc1C(=O)OCCCCCC`: the Potency entry is “inactive”. Same read-out and setting: the value for `O=[N+]([O-])c1ccc(O)c([N+](=O)[O-])c1` was 24.4 µM (active); that for `c1ccc(N=Nc2ccccc2)cc1` was “inactive”. The same measure, in the same setting: the same measure for `O=c1oc2ccccc2c(O)c1C(CC(O)c1ccc(-c2ccc(Br)cc2)cc1)c1ccccc1` (stereo not given): “inactive”. Still for that read-out and setting: the value for `Nc1ccc(Cl)c(Cl)c1` was 55.7 µM (active) and 61.1 µM (active); that for `CCCCCCCCCCCOC(=O)c1ccccc1C(=O)OCCCCCCCCCCC` was “inactive”. For `c1nc[nH]n1`, the “activation” value is -0.0868% (inactive). Take `COP(=O)(OC)OC`: the Potency entry is “inactive”. Still for that read-out and setting: the value for `Nn1cnnc1` was “inactive”; that for `N#CC(Br)Br` was “inactive”. In the case of `Cc1c(COC(=O)[C@@H]2[C@H](/C=C(\Cl)C(F)(F)F)C2(C)C)cccc1-c1ccccc1`, the Potency entry was “inactive”.

Consider `CCC(C)(C)c1ccc(O)cc1`, for which the Potency result was “inactive”. The same measure, in the same setting: the value for `O=Cc1ccco1` was “inactive”; that for `COC(=O)c1sccc1S(=O)(=O)NC(=O)Nc1nc(C)nc(OC)n1` was “inactive”.

As for `CC(C)(c1cc(Cl)c(O)c(Cl)c1)c1cc(Cl)c(O)c(Cl)c1`, the “activation” value is 4.89% (inactive). Take `CCN(CC)C(=O)/C(Cl)=C(\C)OP(=O)(OC)OC`: the Potency result was “inactive”. Same read-out and setting: the value for `CCCCC(CC)COC(=O)c1ccc(C(=O)OCC(CC)CCCC)c(C(=O)OCC(CC)CCCC)c1` (stereo not given) was “inactive”. On the same count and under the same terms, the value for `CCOCN(C(=O)CCl)c1c(C)cccc1CC` was “inactive”. Turning to `CC(C)Oc1cc(-n2nc(C(C)(C)C)oc2=O)c(Cl)cc1Cl`, the “activation” value was 3.92% (inactive).

As for `C=C(C)[C@H]1Cc2c(ccc3c2O[C@@H]2COc4cc(OC)c(OC)cc4[C@@H]2C3=O)O1`, the Potency result was “inactive”. Still for that read-out and setting: the value for `C=CCc1ccc(OC)cc1` was “inactive”; that for `CN(C)C(=O)Nc1ccc(Cl)cc1` was “inactive”. Still for that read-out and setting: the value for `OCC(O)CO` was “inactive”; that for `CC(C)C(=O)OCC(C)(C)C(OC(=O)C(C)C)C(C)C` (stereo not given) was “inactive”; that for `CCC(C)c1cc([N+](=O)[O-])cc([N+](=O)[O-])c1O` (stereo not given) was “inactive”. Turning to `c1ccc(-c2cccc(-c3ccccc3)c2)cc1`, the Potency result was “inactive and 61.1 µM (active)”. For `Cc1ccc(OP(=O)(Oc2ccc(C)cc2)Oc2ccc(C)cc2)cc1`, the “activation” value was 12.8% (inactive). Turning to `ClC1C(Cl)C(Cl)C(Cl)C(Cl)C1Cl` (stereo not given), the Potency entry was “inactive”. In the case of `Nc1c(Cl)cc([N+](=O)[O-])cc1Cl`, the Potency entry is “inactive”. For `O=S(=O)(Oc1ccc(Cl)cc1)c1ccc(Cl)cc1`, the “activation” value was 7.97% [at 95 µM] (inactive).
